USP1 inh = USP1/UAF1 (human) deubiquitinase inhibition; O94782; recombinant USP1/UAF1, Ub-Rhodamine cleavage fluorescence; AID 743255; hit rate 0.23% among 390,000; Potency, µM (highest dose often 57.1 µM), hits mostly inhibitors; active means well fitted inhibition curve with a large enough effect; inconclusive means small, poorly fitted or top-dose-only effect; inactive means no such curve, though single readings can be large or run the other way; further: nearly all actives have a fitted effect of over 60% in size
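USP1/UAF1 complex at 1 nM was preincubated with compound for 15 min at room temperature, then Ub-Rho substrate (150nM final) was added. Fluorescence (480/540 nm) was read kinetically, 6 reads every 60 seconds.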
TRPV1 ag = agonists of human vanilloid receptor 1 (TRPV1) | Q8NER1 | TRPV1-expressing cells, Fluo-8 calcium influx, agonist mode | activation, % at 8.33 µM | hit rate 0.19% among 320,000 | AID 540275; in the data active means activation above about 80%; inconclusive means between about 30% and that limit
Target sequence (Q8NER1 whole entry, looked up): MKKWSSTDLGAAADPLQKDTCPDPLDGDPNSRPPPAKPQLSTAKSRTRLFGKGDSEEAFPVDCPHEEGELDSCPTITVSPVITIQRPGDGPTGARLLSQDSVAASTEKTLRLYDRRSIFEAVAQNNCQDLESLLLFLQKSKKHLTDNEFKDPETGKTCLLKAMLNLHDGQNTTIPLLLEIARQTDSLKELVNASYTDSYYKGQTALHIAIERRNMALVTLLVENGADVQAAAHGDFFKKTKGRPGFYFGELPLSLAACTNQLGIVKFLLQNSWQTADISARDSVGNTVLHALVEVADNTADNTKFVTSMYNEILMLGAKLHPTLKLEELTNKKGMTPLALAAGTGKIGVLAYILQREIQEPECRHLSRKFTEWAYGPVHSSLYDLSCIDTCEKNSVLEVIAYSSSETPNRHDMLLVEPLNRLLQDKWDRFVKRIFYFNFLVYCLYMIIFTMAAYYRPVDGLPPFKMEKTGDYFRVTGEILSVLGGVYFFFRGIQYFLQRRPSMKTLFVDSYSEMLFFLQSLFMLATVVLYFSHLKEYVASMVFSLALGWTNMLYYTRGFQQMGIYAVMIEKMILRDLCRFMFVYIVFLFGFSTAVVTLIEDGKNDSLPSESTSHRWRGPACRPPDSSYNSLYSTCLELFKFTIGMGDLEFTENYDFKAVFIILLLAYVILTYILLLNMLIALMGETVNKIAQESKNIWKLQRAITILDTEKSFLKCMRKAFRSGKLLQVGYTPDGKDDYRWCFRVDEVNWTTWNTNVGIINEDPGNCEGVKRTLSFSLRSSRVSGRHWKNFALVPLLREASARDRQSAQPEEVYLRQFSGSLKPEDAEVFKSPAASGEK
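Fluo-8 calcium influx in TRPV1-expressing cells, kinetic read (ex 480/em 520 nm). Compound added and read 3 min for agonist activity, followed by capsaicin at EC20 final and 2 min further read for enhancement.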
TRPML1 inh = blocks the human TRPML1 channel. Q9GZU1. TRPML1-inducible cells, Ca2+ dye fluorescence, FDSS; hits give low values; inhibition of EC80 agonist-evoked calcium signal. activity change, negative = inhibition, % (concentration not given with the values). hit rate 0.02% among 390,000. AID 624415; in the data active means activity change below about -50%; inconclusive means between about -30% and that limit;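 further: stimulus is agonist 54-4 at its EC80 concentration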
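Tet-induced TRPML1-DL cells loaded with Ca8 no-wash calcium dye were read kinetically on FDSS. Compound addition was followed by EC80 agonist 54-4 (4 uM final); inhibition was read over 110 s.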
TRPML1 agonist = agonists of human TRPML1 channel. TRPML1-expressing cells, Ca2+ dye fluorescence, FDSS. Q9GZU1. AID 624414. activation, % (concentration not given with the values). hit rate 0.12% among 410,000; in the data active means activation above about 50%; inconclusive means mostly about 30% to 49%
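Cells: TRPML1-DL, 1X Tet inducer, ~16 h at 37 degrees C/5% CO2. Dye: ABD Ca8 no-wash + quencher, 45-90 min RT. Read: 10 s baseline, compound add, 110 s agonist phase; 54-4 EC80 (4uM final), 110 s antagonist phase.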
TRPV1 PAM = human TRPV1 potentiation. AID 540277. hit rate 0.02% among 320,000. potentiation, % at 8.33 µM. TRPV1-expressing cells, Fluo-8 calcium influx, capsaicin EC20 potentiation. Q8NER1; in the data active means potentiation above about 80%; inconclusive means between about 30% and that limit
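Cells expressing TRPV1 were dye-loaded with Fluo-8 and read kinetically: 10 s baseline, 3 min after compound (agonist portion), then 2 min after EC20 capsaicin (allosteric enhancer portion). Calcium-bound dye fluorescence at 480/520 nm.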
Numbers stand for hits; [ ] = another dose, or the depositor's remark. In the library only some 0.4% were active in any assay of this set; here they are far more common.

How did CC(Sc1nnc(-c2ccc(OC(F)F)cc2)o1)C(=O)NCC1CCCO1 (stereo not given) do in these assays?
USP1 inh: inactive; TRPV1 ag: inactive; TRPML1 inh: inactive; TRPML1 agonist: inactive; TRPV1 PAM: inactive

Results for COC(CNC(=O)CCc1c(C)nc2c(c(C)nn2-c2ccc(C)cc2)c1C)OC ?
USP1 inh: inactive; TRPV1 ag: 81.9; TRPV1 PAM: inactive

Results for CS(=O)(=O)c1ccc2nc(NC(=O)c3ccco3)sc2c1 ?
USP1 inh: inactive; TRPV1 ag: inactive; TRPML1 inh: inactive; TRPML1 agonist: inactive; TRPV1 PAM: inactive

Results for O=c1[nH]c2ccccc2nc1Cc1ccccc1 ?
USP1 inh: inactive; TRPV1 ag: inactive; TRPML1 inh: inactive; TRPML1 agonist: inactive; TRPV1 PAM: inactive

What do the screens show for `CCCCNC(=O)C[C@@H]1C[C@@]2(C(=O)OCC)CCCC=C2N(Cc2ccc3c(c2)OCO3)C1=O`?
TRPML1 agonist: inactive

How did Cc1ccccc1CSc1nc2c([nH]c3ccccc32)c(=O)n1-c1ccccc1 do in these assays?
USP1 inh: inactive; TRPML1 inh: inactive; TRPML1 agonist: inactive

How did COc1ccc(CNC(=O)CCC(=O)N2CC(C)Oc3ccccc32)cc1 (stereo not given) do in these assays?
USP1 inh: inactive; TRPV1 ag: inactive; TRPML1 inh: inactive; TRPML1 agonist: inactive; TRPV1 PAM: inactive

Results for CCOC(=O)[C@H]1[C@H]2COc3ccc(C)cc3[C@@H]2N2C(=O)c3cc(Cl)ccc3NC(=O)[C@@]12C ?
USP1 inh: inactive; TRPV1 ag: 81.8; TRPML1 inh: inactive; TRPML1 agonist: inactive; TRPV1 PAM: inactive

Results for COc1ccccc1N1CCN(c2ccc3cc(S(=O)(=O)N4CCCCC4)ccc3n2)CC1 ?
USP1 inh: inactive; TRPV1 ag: inactive; TRPML1 inh: inactive; TRPML1 agonist: 96; TRPV1 PAM: inactive

Results for CCOC(=O)c1sc(NC(=O)CSc2nc(-c3ccco3)cc(C(F)(F)F)n2)c(C#N)c1C ?
USP1 inh: inactive; TRPV1 ag: inactive; TRPML1 inh: inactive; TRPML1 agonist: inactive; TRPV1 PAM: inactive

What do the screens show for `N#C/C(=C\c1ccc(-c2ccc(C(=O)O)cc2)o1)c1nc2ccccc2[nH]1`?
USP1 inh: 28µM; TRPV1 ag: inconclusive; TRPML1 inh: inactive; TRPML1 agonist: 61; TRPV1 PAM: inactive

What do the screens show for `CC(=O)Nc1nnc(SCc2cc(=O)c3cccc(C)c3[nH]2)s1`?
USP1 inh: inactive; TRPML1 inh: inactive; TRPML1 agonist: inactive

How did COc1ccc(/C=C/C(=O)N(CC(C)C)CC(C)C)cc1Br do in these assays?
USP1 inh: inactive; TRPV1 ag: inconclusive; TRPML1 inh: inactive; TRPML1 agonist: inactive; TRPV1 PAM: inactive

Results for COc1ccc(Cl)cc1C(=O)Nc1cccc(-c2ccc3nncn3n2)c1 ?
USP1 inh: inactive; TRPV1 ag: inactive; TRPV1 PAM: inactive

What do the screens show for `CCN(CC)S(=O)(=O)c1ccc(/C=C/C(=O)O)cc1`?
USP1 inh: inactive; TRPV1 ag: inactive; TRPML1 inh: inconclusive; TRPML1 agonist: inactive; TRPV1 PAM: inactive

What do the screens show for `COC(=O)c1c(NC(=O)c2nc3nc(C)cc(C(F)F)n3n2)sc2c1CCC2`?
USP1 inh: inactive; TRPV1 ag: inactive; TRPML1 inh: inactive; TRPML1 agonist: inactive; TRPV1 PAM: 91.1

What do the screens show for `CC1C/C(=C/c2ccncc2)C(=O)/C(=C/c2ccncc2)C1` (stereo not given)?
USP1 inh: inconclusive; TRPV1 ag: inactive; TRPML1 inh: inactive; TRPML1 agonist: inactive; TRPV1 PAM: inactive

What do the screens show for `CCOc1ccc(Nc2c(S(=O)(=O)c3ccc(C)cc3)cnc3ccc(F)cc23)cc1`?
USP1 inh: inactive; TRPML1 inh: inactive; TRPML1 agonist: 63.1

How did CC1CC(C)CN(CCCNC(=O)C2CCCN(c3ncnc4c3nc3n4CCCCC3)C2)C1 (stereo not given) do in these assays?
USP1 inh: inactive; TRPV1 ag: inactive; TRPML1 inh: inactive; TRPML1 agonist: inactive; TRPV1 PAM: inactive

How did CCN(CC)c1ccc(/C=C2\C(=O)c3ccc(C(=O)O)cc3C2=O)cc1 do in these assays?
USP1 inh: 14µM; TRPV1 ag: inconclusive; TRPML1 inh: inactive; TRPML1 agonist: 78; TRPV1 PAM: inactive

Results for Cn1c(N)c(-c2ccccc2)c2ccc([N+](=O)[O-])cc2c1=O ?
USP1 inh: inconclusive; TRPV1 ag: inactive; TRPML1 inh: inactive; TRPML1 agonist: 83.3; TRPV1 PAM: inactive

What do the screens show for `CCn1c(C(=O)N2CCCC(C(=O)N3CCN(c4ccccc4)CC3)C2)cc2sccc21` (stereo not given)?
USP1 inh: inactive; TRPML1 inh: inconclusive; TRPML1 agonist: 61

What do the screens show for `COc1ccc(/C=C/C(=O)Nc2cccnc2Cl)cc1`?
USP1 inh: inactive; TRPV1 ag: 84.9; TRPV1 PAM: inactive

How did COc1ccccc1-n1cnc2cc(NCc3ccccn3)ccc21 do in these assays?
USP1 inh: inactive; TRPV1 ag: inactive; TRPML1 inh: -50.5; TRPML1 agonist: inactive; TRPV1 PAM: inconclusive

What do the screens show for `N#C/C(=C/c1ccc(N2CCOCC2)o1)c1ccc(Cl)cc1`?
USP1 inh: 28µM; TRPV1 ag: inactive; TRPML1 inh: inactive; TRPML1 agonist: inactive; TRPV1 PAM: inactive

How did Nc1cc(SCc2ccc([N+](=O)[O-])cc2)ncn1 do in these assays?
USP1 inh: inactive; TRPML1 inh: inactive; TRPML1 agonist: inactive

What do the screens show for `O=C(/C=C/c1ccc(N2CCC(c3ccccc3)=N2)cc1)c1ccccc1`?
USP1 inh: inactive; TRPV1 ag: inactive; TRPML1 inh: inactive; TRPML1 agonist: 87.2; TRPV1 PAM: inactive

What do the screens show for `CCOC(=O)[C@H]1[C@H]2COc3ccc(C)cc3[C@@H]2N2C(=O)c3cc(F)ccc3NC(=O)[C@@]12C`?
USP1 inh: inactive; TRPV1 ag: 91.3; TRPML1 inh: inactive; TRPML1 agonist: inactive; TRPV1 PAM: inactive

Results for Cc1nc(Cl)sc1C(=O)Nc1ccc(C(C)(C)C)cc1 ?
USP1 inh: inactive; TRPV1 ag: 80.1; TRPML1 inh: inactive; TRPML1 agonist: inactive; TRPV1 PAM: inactive

How did S=C(N/N=C1\CCc2ccccc21)NC1CCCCC1 do in these assays?
USP1 inh: inactive; TRPV1 ag: inactive; TRPML1 inh: inactive; TRPML1 agonist: inactive; TRPV1 PAM: inactive

How did Cn1c(-c2c(N)n(CCc3ccccc3)c3nc4ccccc4nc23)nc2ccccc21 do in these assays?
USP1 inh: 28.2µM; TRPV1 ag: inactive; TRPML1 inh: inactive; TRPML1 agonist: inactive; TRPV1 PAM: inactive

Results for CCCOc1ccc(/C=C/C(=O)N2CCOCC2)cc1 ?
USP1 inh: inactive; TRPV1 ag: 89; TRPML1 inh: inactive; TRPML1 agonist: inactive; TRPV1 PAM: inactive

Results for O=C(NCc1ccccc1)c1ccc(C(=O)NCc2ccccc2)cc1 ?
USP1 inh: inactive; TRPML1 inh: inactive; TRPML1 agonist: inactive

How did O=[N+]([O-])c1cc(Cc2ccccc2)cc(C=Nc2ccc(N3CCOCC3)cc2)c1O do in these assays?
USP1 inh: 25.1µM; TRPV1 ag: inactive; TRPML1 inh: inactive; TRPML1 agonist: inactive; TRPV1 PAM: inactive

What do the screens show for `CCn1nc(C)c(CNC(=O)c2cc(COc3cncc(Cl)c3)on2)c1C`?
USP1 inh: inactive; TRPV1 ag: inactive; TRPML1 inh: inactive; TRPML1 agonist: inactive; TRPV1 PAM: inactive

What do the screens show for `CNc1cc(N2CCN(S(=O)(=O)N(C)C)CC2)ccc1[N+](=O)[O-]`?
USP1 inh: inactive; TRPV1 ag: inactive; TRPML1 inh: inactive; TRPML1 agonist: inactive; TRPV1 PAM: inactive
